Assay results reported in PubChem BioAssay AID1159580 (chemical genetic matrix, 2015).
The whole screen tested about 5,500 compounds, of which about 2,000 (36%) were called active. Roughly 18% stayed inconclusive and do not appear here. Rule as the data show it: active = normalized growth mostly below about 0.91 (no sharp cut-off); inconclusive = no clear call, values can overlap the other calls; inactive = mostly above about 0.92. The list shows a part of the results.

Test: chemical genetic growth profiling, strain panel (AID 1159580);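 also: tested at 20 µM; growth read once vehicle control cultures reached saturation at 30 °C; 1 = growth at the plate median or of vehicle wells; lower values mean less growth of the strain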
Details: growth OD
[1] = S. cerevisiae deletion strains, locus YMR307W, strain GAS1, stronger effect = lower value
[2] = S. cerevisiae deletion strains, locus YNL153C, strain GIM3, stronger effect = lower value
[3] = S. cerevisiae deletion strains, locus YNL322C, strain KRE1, stronger effect = lower value
[4] = S. cerevisiae deletion strains, locus YAL013W, strain DEP1, stronger effect = lower value
[5] = S. cerevisiae deletion strains, locus YAL040C, strain CLN3, stronger effect = lower value
[6] = S. cerevisiae deletion strains, locus YDR363W, strain ESC2, stronger effect = lower value
[7] = S. cerevisiae deletion strains, locus YER002W, strain NOP16, stronger effect = lower value
[8] = S. cerevisiae deletion strains, locus YNL175C, strain NOP13, stronger effect = lower value
[9] = S. cerevisiae deletion strains, locus YNL197C, strain WHI3, stronger effect = lower value
[10] = S. cerevisiae deletion strains, locus YNL224C, strain SQS1, stronger effect = lower value
[11] = S. cerevisiae deletion strains, locus YOR083W, strain WHI5 (second series), stronger effect = lower value

Measured: normalized growth

NC(=O)NCC(N)C(=O)O (stereo unspecified)
inactive: S. cerevisiae deletion strains, locus YBR021W, strain FUR4, stronger effect = lower value 1.06 | S. cerevisiae deletion strains, locus YBR229C, strain ROT2, stronger effect = lower value 1.01 | S. cerevisiae deletion strains, locus YCL029C, strain bik1, stronger effect = lower value 0.988 | S. cerevisiae deletion strains, locus YDL035C, strain GPR1, stronger effect = lower value 1.04 | S. cerevisiae deletion strains, locus YDL074C, strain BRE1, stronger effect = lower value 1.03 | S. cerevisiae deletion strains, locus YDL101C, strain DUN1, stronger effect = lower value 1.02 | S. cerevisiae deletion strains, locus YDL134C, strain PPH21, stronger effect = lower value 1.03 | S. cerevisiae deletion strains, locus YDL185W, strain tfp1, stronger effect = lower value 0.989 | S. cerevisiae deletion strains, locus YDL192W, strain arf1, stronger effect = lower value 1 | S. cerevisiae deletion strains, locus YDR101C, strain arx1, stronger effect = lower value 0.975 | S. cerevisiae deletion strains, locus YDR162C, strain NBP2, stronger effect = lower value 1.04 | S. cerevisiae deletion strains, locus YDR318W, strain mcm21, stronger effect = lower value 0.999 | S. cerevisiae deletion strains, locus YDR388W, stronger effect = lower value 0.983 | S. cerevisiae deletion strains, locus YDR502C, strain sam2, stronger effect = lower value 0.984 | S. cerevisiae deletion strains, locus YEL061C, strain CIN8, stronger effect = lower value 1.01 | S. cerevisiae deletion strains, locus YER110C, stronger effect = lower value 0.978 | S. cerevisiae deletion strains, locus YER155C, strain BEM2, stronger effect = lower value 1.01 | S. cerevisiae deletion strains, locus YER167W, strain BCK2, stronger effect = lower value 1.02 | S. cerevisiae deletion strains, locus YGL078C, strain dbp3, stronger effect = lower value 0.995 | S. cerevisiae deletion strains, locus YGL086W, strain mad1, stronger effect = lower value 0.994 | S. cerevisiae deletion strains, locus YGL248W, strain PDE1, stronger effect = lower value 1.02 | S. cerevisiae deletion strains, locus YGR078C, strain PAC10, stronger effect = lower value 1.03 | S. cerevisiae deletion strains, locus YGR135W, strain pre9, stronger effect = lower value 0.995 | S. cerevisiae deletion strains, locus YGR252W, strain gcn5, stronger effect = lower value 0.987 | S. cerevisiae deletion strains, locus YHR030C, strain SLT2, stronger effect = lower value 1.01 | S. cerevisiae deletion strains, locus YHR079C, strain IRE1 (second series), stronger effect = lower value 0.983 | S. cerevisiae deletion strains, locus YHR094C, strain hxt1, stronger effect = lower value 0.975 | S. cerevisiae deletion strains, locus YHR129C, strain ARP1, stronger effect = lower value 1.02 | S. cerevisiae deletion strains, locus YHR200W, strain rpn10, stronger effect = lower value 0.986 | S. cerevisiae deletion strains, locus YIL066C, strain RNR3, stronger effect = lower value 1.03 | S. cerevisiae deletion strains, locus YIL073C, strain SPO22, stronger effect = lower value 1 | S. cerevisiae deletion strains, locus YIL125W, strain kgd1, stronger effect = lower value 0.991 | S. cerevisiae deletion strains, locus YIR030C, strain dcg1, stronger effect = lower value 0.996 | S. cerevisiae deletion strains, locus YJL095W, strain BCK1, stronger effect = lower value 1.03 | S. cerevisiae deletion strains, locus YJL134W, strain LCB3, stronger effect = lower value 1.01 | S. cerevisiae deletion strains, locus YJL168C, strain set2, stronger effect = lower value 0.989 | S. cerevisiae deletion strains, locus YJL187C, strain SWE1 (second series), stronger effect = lower value 1.02 | S. cerevisiae deletion strains, locus YJR043C, strain POL32, stronger effect = lower value 1.04 | S. cerevisiae deletion strains, locus YJR075W, strain HOC1, stronger effect = lower value 1.02 | S. cerevisiae deletion strains, locus YKL009W, strain mrt4, stronger effect = lower value 1 | S. cerevisiae deletion strains, locus YKL068W, stronger effect = lower value 0.997 | S. cerevisiae deletion strains, locus YKL085W, strain MDH1 (second series), stronger effect = lower value 1.01 | S. cerevisiae deletion strains, locus YKL085W, strain MDH1, stronger effect = lower value 1.01 | S. cerevisiae deletion strains, locus YKL190W, strain CNB1, stronger effect = lower value 1.01 | S. cerevisiae deletion strains, locus YKR001C, strain vps1, stronger effect = lower value 0.989 | S. cerevisiae deletion strains, locus YLR039C, strain RIC1, stronger effect = lower value 1.08 | S. cerevisiae deletion strains, locus YLR058C, strain SHM2, stronger effect = lower value 1.02 | S. cerevisiae deletion strains, locus YLR102C, strain apc9, stronger effect = lower value 0.987 | S. cerevisiae deletion strains, locus YLR262C, strain YPT6, stronger effect = lower value 1.1 | S. cerevisiae deletion strains, locus YLR268W, strain sec22, stronger effect = lower value 0.983 | S. cerevisiae deletion strains, locus YLR330W, strain CHS5, stronger effect = lower value 1.01 | S. cerevisiae deletion strains, locus YLR342W, strain FKS1 (second series), stronger effect = lower value 1.03 | S. cerevisiae deletion strains, locus YLR371W, strain rom2, stronger effect = lower value 0.981 | S. cerevisiae deletion strains, locus YLR418C, strain cdc73, stronger effect = lower value 0.982 | S. cerevisiae deletion strains, locus YML016C, strain PPZ1, stronger effect = lower value 1.01 | S. cerevisiae deletion strains, locus YML032C, strain rad52, stronger effect = lower value 0.995 | S. cerevisiae deletion strains, locus YML124C, strain tub3, stronger effect = lower value 0.981 | S. cerevisiae deletion strains, locus YMR078C, strain ctf18, stronger effect = lower value 0.971 | S. cerevisiae deletion strains, locus YMR223W, strain ubp8, stronger effect = lower value 0.99 | [1] 1.14 | S. cerevisiae deletion strains, locus YNL067W, strain RPL9B, stronger effect = lower value 1.01 | [2] 1.01 | S. cerevisiae deletion strains, locus YNL233W, strain BNI4, stronger effect = lower value 1.03 | S. cerevisiae deletion strains, locus YNL250W, strain rad50, stronger effect = lower value 1.01 | S. cerevisiae deletion strains, locus YNL271C, strain bni1, stronger effect = lower value 0.982 | S. cerevisiae deletion strains, locus YNL298W, strain CLA4, stronger effect = lower value 0.994 | S. cerevisiae deletion strains, locus YNL307C, strain MCK1, stronger effect = lower value 0.991 | [3] 1.01 | S. cerevisiae deletion strains, locus YNR052C, strain pop2, stronger effect = lower value 0.991 | S. cerevisiae deletion strains, locus YOL012C, strain htz1 0.762 | S. cerevisiae deletion strains, locus YOL147C, strain pex11, stronger effect = lower value 0.985 | S. cerevisiae deletion strains, locus YOR061W, strain CKA2, stronger effect = lower value 1.02 | S. cerevisiae deletion strains, locus YOR069W, strain VPS5, stronger effect = lower value 1.01 | S. cerevisiae deletion strains, locus YOR136W, strain idh2, stronger effect = lower value 0.985 | S. cerevisiae deletion strains, locus YOR144C, strain elg1, stronger effect = lower value 0.984 | S. cerevisiae deletion strains, locus YOR184W, strain ser1, stronger effect = lower value 0.989 | S. cerevisiae deletion strains, locus YOR316C, strain cot1, stronger effect = lower value 0.983 | S. cerevisiae deletion strains, locus YPR119W, strain clb2, stronger effect = lower value 0.987 | S. cerevisiae deletion strains, locus YPR141C, strain kar3, stronger effect = lower value 0.995 | S. cerevisiae deletion strains, locus YPR163C, strain tif3, stronger effect = lower value 0.985 | S. cerevisiae deletion strains, locus YPR167C, strain met16, stronger effect = lower value 0.989 | S. cerevisiae deletion strains, strain wtn01, stronger effect = lower value 0.989 | S. cerevisiae strains, strain wild type, stronger effect = lower value 1.02

NC(=Nc1ccccc1)NC(=O)c1nc(Cl)c(N)nc1N
inactive: [4] 0.975 | [5] 0.997 | S. cerevisiae deletion strains, locus YCL061C, strain MRC1 (second series), stronger effect = lower value 1 | S. cerevisiae deletion strains, locus YDR150W, strain NUM1, stronger effect = lower value 0.999 | [6] 0.973 | [7] 0.991 | S. cerevisiae deletion strains, locus YGR229C, strain SMI1, stronger effect = lower value 1 | [1] 0.993 | [2] 0.986 | [8] 1.01 | [9] 1.01 | [10] 1 | [3] 0.992 | [11] 1

CCN(c1nc(N)c(C(=O)N=C(N)N)nc1Cl)C(C)C
inactive: [4] 1 | [5] 1 | [6] 0.989 | [7] 1.04 | S. cerevisiae deletion strains, locus YMR263W, strain SAP30, stronger effect = lower value 1 | [8] 1.04 | [9] 1.02 | [10] 1.06 | [11] 1.02
